Columns and labels:
Assay in all cases: DAPPL (digital affinity profiling via proximity ligation, sequencing); 10 mM Tris-HCl pH 7.5, 50 mM NaCl, 1 mM DTT, 4% glycerol, room temperature, 30 min; GST-TFs on glutathione beads, 16-mer random dsDNA library, 0.1% formaldehyde crosslink after washing; high values mean tight binding
Conditions in all cases: protein: recombinant; tags: N-terminal GST; dsDNA, one strand shown
FLI1 = target: T1, FLI1 (Homo sapiens, UniProt Q01543 1-452)
T1 sequence: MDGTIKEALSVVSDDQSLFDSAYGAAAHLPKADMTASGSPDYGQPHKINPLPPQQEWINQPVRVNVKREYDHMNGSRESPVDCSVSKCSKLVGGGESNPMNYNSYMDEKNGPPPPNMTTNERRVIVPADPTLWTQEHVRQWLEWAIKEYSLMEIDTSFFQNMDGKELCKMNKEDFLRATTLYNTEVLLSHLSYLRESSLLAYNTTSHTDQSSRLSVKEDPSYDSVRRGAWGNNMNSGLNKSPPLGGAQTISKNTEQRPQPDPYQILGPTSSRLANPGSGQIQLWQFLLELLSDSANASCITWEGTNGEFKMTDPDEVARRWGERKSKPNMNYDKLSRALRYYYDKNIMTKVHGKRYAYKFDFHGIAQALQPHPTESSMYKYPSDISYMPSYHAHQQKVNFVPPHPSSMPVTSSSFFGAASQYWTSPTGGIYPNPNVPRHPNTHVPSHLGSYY
Method in brief: (§1)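 The binding signal reported is, for every hexamer, its read frequency for a factor over its read frequency for the tag-only sample. Reads came from pools of yeast-expressed, GST-fused human transcription factors on glutathione beads, barcoded with DNA and mixed with that sample, which were incubated with 200 nmole of a random double-stranded 16-mer DNA library in Tris/NaCl/DTT/glycerol buffer at room temperature for 30 min. After washing, the pools were crosslinked with 0.1% formaldehyde, proximity-ligated with BsaI/T4 ligase for 1 h at 37 °C, PCR-amplified and sequenced on an Illumina NextSeq500.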

ELK1 = target: T2, ELK1 (Homo sapiens, UniProt P19419 1-428)
T2 sequence: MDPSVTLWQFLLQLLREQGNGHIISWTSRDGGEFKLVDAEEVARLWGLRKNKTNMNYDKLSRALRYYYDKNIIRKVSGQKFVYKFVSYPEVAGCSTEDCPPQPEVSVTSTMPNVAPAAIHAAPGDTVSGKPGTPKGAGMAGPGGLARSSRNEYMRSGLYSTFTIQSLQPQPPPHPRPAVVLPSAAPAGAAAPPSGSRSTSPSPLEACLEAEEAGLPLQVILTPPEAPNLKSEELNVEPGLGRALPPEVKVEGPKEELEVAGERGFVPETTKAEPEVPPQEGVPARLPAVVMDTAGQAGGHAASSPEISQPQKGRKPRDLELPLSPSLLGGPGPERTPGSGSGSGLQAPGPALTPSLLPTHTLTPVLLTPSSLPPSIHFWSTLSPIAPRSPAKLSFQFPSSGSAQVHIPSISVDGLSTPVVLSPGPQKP
Method in brief: as §1

GABPA = target: T3, GABPA (Homo sapiens, UniProt Q06546 1-454)
T3 sequence: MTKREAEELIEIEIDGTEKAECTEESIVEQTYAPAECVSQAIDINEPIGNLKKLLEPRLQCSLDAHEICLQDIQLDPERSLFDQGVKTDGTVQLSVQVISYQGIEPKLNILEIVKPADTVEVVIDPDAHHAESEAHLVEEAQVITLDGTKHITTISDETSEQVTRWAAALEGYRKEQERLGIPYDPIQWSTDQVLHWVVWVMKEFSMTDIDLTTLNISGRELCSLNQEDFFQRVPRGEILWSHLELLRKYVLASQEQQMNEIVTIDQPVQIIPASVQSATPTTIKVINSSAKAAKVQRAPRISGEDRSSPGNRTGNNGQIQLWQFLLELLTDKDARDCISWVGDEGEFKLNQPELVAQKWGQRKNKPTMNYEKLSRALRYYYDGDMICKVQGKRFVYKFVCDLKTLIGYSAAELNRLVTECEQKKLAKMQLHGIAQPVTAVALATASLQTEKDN
Method in brief: as §1

ERG = target: T4, ERG (Homo sapiens, UniProt P11308 1-479)
T4 sequence: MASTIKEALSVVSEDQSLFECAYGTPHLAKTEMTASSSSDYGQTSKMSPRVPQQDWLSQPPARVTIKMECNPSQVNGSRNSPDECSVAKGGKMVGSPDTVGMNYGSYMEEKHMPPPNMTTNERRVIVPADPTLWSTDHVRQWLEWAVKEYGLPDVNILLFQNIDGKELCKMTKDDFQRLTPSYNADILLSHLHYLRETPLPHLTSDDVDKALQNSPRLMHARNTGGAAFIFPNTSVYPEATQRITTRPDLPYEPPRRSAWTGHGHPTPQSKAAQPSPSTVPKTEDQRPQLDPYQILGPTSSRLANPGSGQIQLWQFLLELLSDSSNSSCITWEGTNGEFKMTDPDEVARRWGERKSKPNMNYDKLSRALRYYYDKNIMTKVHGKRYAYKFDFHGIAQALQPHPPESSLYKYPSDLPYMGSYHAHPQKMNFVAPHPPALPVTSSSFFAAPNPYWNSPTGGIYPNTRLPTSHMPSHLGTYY
Method in brief: as §1

ELF1 = ELF1 (Homo sapiens, UniProt P32519 1-619)
ELF1, sequence (P32519 whole entry): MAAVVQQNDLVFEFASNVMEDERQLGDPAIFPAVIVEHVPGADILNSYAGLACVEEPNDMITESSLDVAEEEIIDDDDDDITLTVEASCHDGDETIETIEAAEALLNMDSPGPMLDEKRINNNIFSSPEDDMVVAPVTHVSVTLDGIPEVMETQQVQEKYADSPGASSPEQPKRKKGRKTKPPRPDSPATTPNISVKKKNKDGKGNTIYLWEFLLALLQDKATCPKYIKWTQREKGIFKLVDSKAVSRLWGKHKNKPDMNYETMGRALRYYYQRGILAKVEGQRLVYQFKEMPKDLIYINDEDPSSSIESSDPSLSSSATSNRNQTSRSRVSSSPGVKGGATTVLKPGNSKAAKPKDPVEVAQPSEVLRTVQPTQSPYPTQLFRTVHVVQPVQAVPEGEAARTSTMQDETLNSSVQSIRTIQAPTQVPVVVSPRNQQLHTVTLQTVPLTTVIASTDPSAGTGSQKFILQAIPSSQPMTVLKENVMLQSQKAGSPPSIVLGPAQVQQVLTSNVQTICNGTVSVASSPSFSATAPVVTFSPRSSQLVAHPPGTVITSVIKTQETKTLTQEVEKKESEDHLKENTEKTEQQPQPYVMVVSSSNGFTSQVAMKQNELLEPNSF
Method in brief: as §1

EHF = target: T5, EHF (Homo sapiens, UniProt Q9NZC4 1-300)
T5 sequence: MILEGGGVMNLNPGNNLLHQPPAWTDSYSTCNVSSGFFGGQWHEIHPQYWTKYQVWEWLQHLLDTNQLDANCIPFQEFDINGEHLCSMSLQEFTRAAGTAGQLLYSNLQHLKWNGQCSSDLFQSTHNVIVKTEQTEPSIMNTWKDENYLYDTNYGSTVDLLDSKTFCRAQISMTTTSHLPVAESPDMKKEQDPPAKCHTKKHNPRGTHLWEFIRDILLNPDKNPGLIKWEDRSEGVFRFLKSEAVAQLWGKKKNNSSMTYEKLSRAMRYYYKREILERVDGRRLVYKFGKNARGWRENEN
Method in brief: as §1

SPI1 = SPI1 (Homo sapiens, UniProt P17947 1-270)
Method in brief: as §1

SPIB = SPIB (Homo sapiens, UniProt Q01892 1-262)
SPIB, sequence (Q01892 whole entry): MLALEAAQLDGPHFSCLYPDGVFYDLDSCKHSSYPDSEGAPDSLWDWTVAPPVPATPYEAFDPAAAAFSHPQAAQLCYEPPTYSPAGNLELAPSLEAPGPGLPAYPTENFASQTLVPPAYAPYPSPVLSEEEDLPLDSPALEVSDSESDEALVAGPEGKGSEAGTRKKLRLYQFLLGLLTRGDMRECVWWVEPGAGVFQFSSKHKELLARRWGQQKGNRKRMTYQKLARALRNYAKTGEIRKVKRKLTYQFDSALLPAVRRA
Method in brief: as §1

ELK3 = target: T6, ELK3 (Homo sapiens, UniProt P41970 1-407)
T6 sequence: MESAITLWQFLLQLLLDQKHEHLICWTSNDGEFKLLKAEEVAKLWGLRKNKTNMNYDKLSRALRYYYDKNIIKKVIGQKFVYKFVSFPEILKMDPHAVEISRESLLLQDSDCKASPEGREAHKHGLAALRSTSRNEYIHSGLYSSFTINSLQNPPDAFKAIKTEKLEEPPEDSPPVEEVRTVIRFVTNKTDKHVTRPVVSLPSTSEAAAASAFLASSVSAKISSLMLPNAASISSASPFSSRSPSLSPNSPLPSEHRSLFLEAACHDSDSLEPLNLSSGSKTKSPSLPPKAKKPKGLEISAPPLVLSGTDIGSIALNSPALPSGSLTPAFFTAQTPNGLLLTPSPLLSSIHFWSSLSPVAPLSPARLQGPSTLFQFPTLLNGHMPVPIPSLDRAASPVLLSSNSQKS
Method in brief: as §1

FEV = target: T7, FEV (Homo sapiens, UniProt Q99581 1-238)
T7 sequence: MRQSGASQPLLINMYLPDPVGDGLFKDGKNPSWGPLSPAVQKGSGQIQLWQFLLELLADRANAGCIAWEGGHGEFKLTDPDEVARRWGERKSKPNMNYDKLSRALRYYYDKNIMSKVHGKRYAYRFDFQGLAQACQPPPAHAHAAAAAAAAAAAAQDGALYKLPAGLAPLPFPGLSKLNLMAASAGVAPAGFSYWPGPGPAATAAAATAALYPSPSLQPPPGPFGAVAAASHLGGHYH
Method in brief: as §1

ETV5 = ETV5 (Homo sapiens, UniProt P41161 1-510)
ETV5, sequence (P41161 whole entry): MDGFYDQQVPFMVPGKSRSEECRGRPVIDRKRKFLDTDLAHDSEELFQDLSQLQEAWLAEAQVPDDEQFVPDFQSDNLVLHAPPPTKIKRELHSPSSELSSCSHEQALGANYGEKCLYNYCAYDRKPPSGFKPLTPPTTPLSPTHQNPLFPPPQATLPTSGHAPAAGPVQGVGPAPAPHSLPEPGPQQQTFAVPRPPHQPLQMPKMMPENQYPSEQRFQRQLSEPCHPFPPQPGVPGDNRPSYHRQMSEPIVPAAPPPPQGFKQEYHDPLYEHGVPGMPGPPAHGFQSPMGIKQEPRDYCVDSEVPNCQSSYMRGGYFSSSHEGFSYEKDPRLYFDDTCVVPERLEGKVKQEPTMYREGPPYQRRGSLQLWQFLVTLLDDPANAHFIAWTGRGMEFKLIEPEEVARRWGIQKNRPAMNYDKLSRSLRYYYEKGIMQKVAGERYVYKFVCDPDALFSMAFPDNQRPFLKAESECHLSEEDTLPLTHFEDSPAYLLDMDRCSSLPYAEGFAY
Method in brief: as §1

SPIC = target: T8, SPIC (Homo sapiens, UniProt Q8N5J4 1-248)
T8 sequence: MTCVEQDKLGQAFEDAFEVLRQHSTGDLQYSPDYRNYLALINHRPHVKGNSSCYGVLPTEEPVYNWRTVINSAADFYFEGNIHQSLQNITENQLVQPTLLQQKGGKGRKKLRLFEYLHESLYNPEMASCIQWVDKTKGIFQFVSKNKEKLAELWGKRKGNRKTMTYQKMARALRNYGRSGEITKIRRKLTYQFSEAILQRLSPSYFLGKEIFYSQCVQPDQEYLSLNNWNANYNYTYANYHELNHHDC
Method in brief: as §1

ELF4 = ELF4 (Homo sapiens, UniProt Q99607 1-663)
ELF4, sequence (Q99607 whole entry): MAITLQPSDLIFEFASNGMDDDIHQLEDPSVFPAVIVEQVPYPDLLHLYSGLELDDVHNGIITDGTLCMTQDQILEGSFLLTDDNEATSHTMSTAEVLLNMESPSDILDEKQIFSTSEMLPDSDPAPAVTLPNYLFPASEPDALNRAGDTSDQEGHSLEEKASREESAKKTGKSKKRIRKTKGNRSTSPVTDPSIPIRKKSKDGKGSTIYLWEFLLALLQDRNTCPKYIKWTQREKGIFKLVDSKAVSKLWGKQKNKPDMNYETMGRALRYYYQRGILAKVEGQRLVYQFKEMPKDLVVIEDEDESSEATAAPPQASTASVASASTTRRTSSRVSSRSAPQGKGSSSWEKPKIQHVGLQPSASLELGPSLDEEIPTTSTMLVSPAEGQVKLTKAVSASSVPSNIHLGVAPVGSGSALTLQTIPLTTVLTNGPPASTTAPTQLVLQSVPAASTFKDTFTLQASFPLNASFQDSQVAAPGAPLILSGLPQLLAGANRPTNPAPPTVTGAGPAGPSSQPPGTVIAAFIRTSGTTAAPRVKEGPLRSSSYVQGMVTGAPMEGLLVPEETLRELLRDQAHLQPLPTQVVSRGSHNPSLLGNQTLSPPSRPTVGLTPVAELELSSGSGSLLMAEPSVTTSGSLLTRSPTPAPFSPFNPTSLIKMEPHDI
Method in brief: as §1

ETV1 = ETV1 (Homo sapiens, UniProt P50549 1-477)
ETV1, sequence (P50549 whole entry): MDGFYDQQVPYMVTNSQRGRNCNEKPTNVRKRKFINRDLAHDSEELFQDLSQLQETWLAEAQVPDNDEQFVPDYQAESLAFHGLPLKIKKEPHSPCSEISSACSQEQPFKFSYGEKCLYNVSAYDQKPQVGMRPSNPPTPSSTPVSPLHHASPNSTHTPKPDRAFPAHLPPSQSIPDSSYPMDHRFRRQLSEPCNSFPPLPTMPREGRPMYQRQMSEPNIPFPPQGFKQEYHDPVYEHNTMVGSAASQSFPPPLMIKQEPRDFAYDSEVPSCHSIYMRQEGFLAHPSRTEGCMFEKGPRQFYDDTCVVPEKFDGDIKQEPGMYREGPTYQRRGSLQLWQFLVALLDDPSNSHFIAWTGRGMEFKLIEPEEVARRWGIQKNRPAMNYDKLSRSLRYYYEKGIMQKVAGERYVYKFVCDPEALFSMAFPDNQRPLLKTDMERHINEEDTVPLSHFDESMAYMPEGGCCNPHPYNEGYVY
Method in brief: as §1

ERF = target: T9, ERF (Homo sapiens, UniProt P50548 1-548)
T9 sequence: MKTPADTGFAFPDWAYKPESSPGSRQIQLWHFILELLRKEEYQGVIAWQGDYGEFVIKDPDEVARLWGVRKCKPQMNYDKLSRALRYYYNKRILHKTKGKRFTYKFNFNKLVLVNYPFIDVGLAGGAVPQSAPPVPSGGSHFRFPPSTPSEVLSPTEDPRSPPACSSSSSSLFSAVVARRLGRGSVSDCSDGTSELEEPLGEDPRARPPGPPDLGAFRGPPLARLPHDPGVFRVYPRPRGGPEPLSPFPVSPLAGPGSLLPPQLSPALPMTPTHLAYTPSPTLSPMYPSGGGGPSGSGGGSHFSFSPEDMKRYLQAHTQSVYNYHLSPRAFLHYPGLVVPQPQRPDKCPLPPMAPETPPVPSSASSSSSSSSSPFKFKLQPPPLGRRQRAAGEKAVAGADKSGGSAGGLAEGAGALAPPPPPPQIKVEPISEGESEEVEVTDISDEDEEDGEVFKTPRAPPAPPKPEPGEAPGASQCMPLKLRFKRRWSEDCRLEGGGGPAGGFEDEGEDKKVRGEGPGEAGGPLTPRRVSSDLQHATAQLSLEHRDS
Method in brief: as §1

ETV3L = target: T10, ETV3L (Homo sapiens, UniProt Q6ZN32 1-361)
T10 sequence: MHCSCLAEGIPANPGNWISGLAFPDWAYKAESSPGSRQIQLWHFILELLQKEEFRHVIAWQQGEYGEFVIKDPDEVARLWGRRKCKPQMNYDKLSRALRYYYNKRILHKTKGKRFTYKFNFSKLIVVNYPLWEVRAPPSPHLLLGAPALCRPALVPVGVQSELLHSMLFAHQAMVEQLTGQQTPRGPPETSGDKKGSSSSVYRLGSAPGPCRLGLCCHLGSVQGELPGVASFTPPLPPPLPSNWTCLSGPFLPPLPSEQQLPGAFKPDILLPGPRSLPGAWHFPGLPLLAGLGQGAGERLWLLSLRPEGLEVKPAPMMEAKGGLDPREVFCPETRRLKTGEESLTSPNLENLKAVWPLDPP
Method in brief: as §1

ETS2 = target: T11, ETS2 (Homo sapiens, UniProt P15036 1-469)
T11 sequence: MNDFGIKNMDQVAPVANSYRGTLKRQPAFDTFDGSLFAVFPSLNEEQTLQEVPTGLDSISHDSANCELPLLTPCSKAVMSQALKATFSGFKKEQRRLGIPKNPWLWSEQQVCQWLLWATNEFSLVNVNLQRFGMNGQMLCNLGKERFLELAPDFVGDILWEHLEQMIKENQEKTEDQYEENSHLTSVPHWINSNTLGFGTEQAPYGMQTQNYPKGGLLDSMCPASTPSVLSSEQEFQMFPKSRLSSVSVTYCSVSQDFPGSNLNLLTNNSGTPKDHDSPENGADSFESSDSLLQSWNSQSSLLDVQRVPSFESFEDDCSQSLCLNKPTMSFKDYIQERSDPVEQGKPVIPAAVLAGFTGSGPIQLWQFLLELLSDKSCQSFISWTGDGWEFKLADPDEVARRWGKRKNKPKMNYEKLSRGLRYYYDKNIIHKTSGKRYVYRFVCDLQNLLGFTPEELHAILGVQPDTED
Method in brief: as §1

SPDEF = target: T12, SPDEF (Homo sapiens, UniProt O95238 1-335)
T12 sequence: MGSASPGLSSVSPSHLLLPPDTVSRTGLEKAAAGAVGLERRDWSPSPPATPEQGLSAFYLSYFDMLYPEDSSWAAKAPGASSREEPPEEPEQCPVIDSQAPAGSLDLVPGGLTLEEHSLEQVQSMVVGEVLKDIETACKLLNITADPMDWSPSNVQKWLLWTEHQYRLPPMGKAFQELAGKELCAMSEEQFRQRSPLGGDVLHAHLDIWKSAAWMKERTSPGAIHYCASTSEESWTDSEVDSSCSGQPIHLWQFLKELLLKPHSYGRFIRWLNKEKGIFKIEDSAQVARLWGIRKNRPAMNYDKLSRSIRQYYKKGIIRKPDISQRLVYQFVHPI
Method in brief: as §1

ETV3 = target: T13, ETV3 (Homo sapiens, UniProt P41162-2 1-143)
T13 sequence: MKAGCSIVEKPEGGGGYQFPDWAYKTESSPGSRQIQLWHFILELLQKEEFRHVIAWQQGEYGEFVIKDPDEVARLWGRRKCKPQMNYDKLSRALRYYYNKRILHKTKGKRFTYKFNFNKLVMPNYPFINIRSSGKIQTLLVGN
Method in brief: as §1

ETV6 = ETV6 (Homo sapiens, UniProt P41212 1-452)
ETV6, sequence (P41212 whole entry): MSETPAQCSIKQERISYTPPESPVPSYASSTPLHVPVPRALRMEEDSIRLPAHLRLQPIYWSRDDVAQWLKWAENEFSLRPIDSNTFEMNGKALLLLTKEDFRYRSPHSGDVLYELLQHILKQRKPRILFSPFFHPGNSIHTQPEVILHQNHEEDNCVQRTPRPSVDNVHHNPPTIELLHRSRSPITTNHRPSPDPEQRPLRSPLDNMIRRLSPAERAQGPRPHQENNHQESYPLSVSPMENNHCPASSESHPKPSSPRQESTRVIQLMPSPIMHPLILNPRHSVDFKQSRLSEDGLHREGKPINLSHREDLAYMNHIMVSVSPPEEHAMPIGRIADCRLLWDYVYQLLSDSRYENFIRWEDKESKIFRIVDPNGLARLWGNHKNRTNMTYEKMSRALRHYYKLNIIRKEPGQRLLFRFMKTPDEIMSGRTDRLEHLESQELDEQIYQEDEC
Method in brief: as §1

Sequence: ACCACC
- binding signal (FLI1): 1.1 fold enrichment (6-mer frequency, TF over GST control)
- binding signal (ELK1): 1.08 fold enrichment (6-mer frequency, TF over GST control)
- binding signal (GABPA): 1.14 fold enrichment (6-mer frequency, TF over GST control)
- binding signal (ERG): 1.11 fold enrichment (6-mer frequency, TF over GST control)
- binding signal (ELF1): 1.18 fold enrichment (6-mer frequency, TF over GST control)
- binding signal (EHF): 1.15 fold enrichment (6-mer frequency, TF over GST control)
- binding signal (SPI1): 1.1 fold enrichment (6-mer frequency, TF over GST control)
- binding signal (SPIB): 1.18 fold enrichment (6-mer frequency, TF over GST control)
- binding signal (ELK3): 1.21 fold enrichment (6-mer frequency, TF over GST control)
- binding signal (FEV): 1.18 fold enrichment (6-mer frequency, TF over GST control)
- binding signal (ETV5): 1.1 fold enrichment (6-mer frequency, TF over GST control)
- binding signal (SPIC): 1.08 fold enrichment (6-mer frequency, TF over GST control)
- binding signal (ELF4): 1.14 fold enrichment (6-mer frequency, TF over GST control)
- binding signal (ETV1): 1.02 fold enrichment (6-mer frequency, TF over GST control)
- binding signal (ERF): 1.17 fold enrichment (6-mer frequency, TF over GST control)
- binding signal (ETV3L): 1.08 fold enrichment (6-mer frequency, TF over GST control)
- binding signal (ETS2): 1.15 fold enrichment (6-mer frequency, TF over GST control)
- binding signal (SPDEF): 1.17 fold enrichment (6-mer frequency, TF over GST control)
- binding signal (ETV3): 1.08 fold enrichment (6-mer frequency, TF over GST control)
- binding signal (ETV6): 1.09 fold enrichment (6-mer frequency, TF over GST control)
